Results: publication PMC11006913
Numbering of substitutions follows the chain as printed.

Tests used:
Assay in all cases: PBM; 200 nM protein, PBS
Details in all cases: dsDNA, one strand shown
SIX6 [1] = target: T1, SIX6 (Homo sapiens, UniProt O95475 114-200, L167I)
T1 sequence: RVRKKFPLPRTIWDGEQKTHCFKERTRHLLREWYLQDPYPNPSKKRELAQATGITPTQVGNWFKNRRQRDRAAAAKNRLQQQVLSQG

SIX6 [2] = target: T2, SIX6 (Homo sapiens, UniProt O95475 114-200, L143V)
T2 sequence: T1 sequence with L30V, I54L

SIX6 [3] = target: T3, SIX6 (Homo sapiens, UniProt O95475 114-200, H141N)
T3 sequence: T1 sequence with H28N, I54L

SIX6 [4] = target: T4, SIX6 (Homo sapiens, UniProt O95475 114-200, T165P)
T4 sequence: T1 sequence with T52P, I54L

SIX6 [5] = target: T5, SIX6 (Homo sapiens, UniProt O95475 114-200, L167M)
T5 sequence: T1 sequence with I54M

SIX6 [6] = target: T6, SIX6 (Homo sapiens, UniProt O95475 114-200, L143M)
T6 sequence: T1 sequence with L30M, I54L

SIX6 [7] = target: T7, SIX6 (Homo sapiens, UniProt O95475 114-200, L143I)
T7 sequence: T1 sequence with L30I, I54L

SIX6 [8] = target: T8, SIX6 (Homo sapiens, UniProt O95475 114-200, T165G)
T8 sequence: T1 sequence with T52G, I54L

SIX6 [9] = target: T9, SIX6 (Homo sapiens, UniProt O95475 114-200, T139Q)
T9 sequence: T1 sequence with T26Q, I54L

SIX6 [10] = target: T10, SIX6 (Homo sapiens, UniProt O95475 114-200, T165A)
T10 sequence: T1 sequence with T52A, I54L

SIX6 [11] = target: T11, SIX6 (Homo sapiens, UniProt O95475 114-200, L167V)
T11 sequence: T1 sequence with I54V

SIX6 [12] = target: T12, SIX6 (Homo sapiens, UniProt O95475 114-200)
T12 sequence: T1 sequence with I54L

SIX6 [13] = target: T13, SIX6 (Homo sapiens, UniProt O95475 114-200, T165I)
T13 sequence: T1 sequence with T52I, I54L

| Sequence | binding signal (SIX6 [1]) | binding signal (SIX6 [2]) | binding signal (SIX6 [3]) | binding signal (SIX6 [4]) | binding signal (SIX6 [5]) | binding signal (SIX6 [6]) | binding signal (SIX6 [7]) | binding signal (SIX6 [8]) | binding signal (SIX6 [9]) | binding signal (SIX6 [10]) | binding signal (SIX6 [11]) | binding signal (SIX6 [12]) | binding signal (SIX6 [13]) |
| --- | --- | --- | --- | --- | --- | --- | --- | --- | --- | --- | --- | --- | --- |
| ATGGCCGC | 8.86 upbm affinity estimate (log intensity, higher = more binding, comparable within an allelic series) | 8.81 upbm affinity estimate (log intensity, higher = more binding, comparable within an allelic series) | 8.75 upbm affinity estimate (log intensity, higher = more binding, comparable within an allelic series) | 8.94 upbm affinity estimate (log intensity, higher = more binding, comparable within an allelic series) | 8.89 upbm affinity estimate (log intensity, higher = more binding, comparable within an allelic series) | 8.74 upbm affinity estimate (log intensity, higher = more binding, comparable within an allelic series) | 8.82 upbm affinity estimate (log intensity, higher = more binding, comparable within an allelic series) | 8.77 upbm affinity estimate (log intensity, higher = more binding, comparable within an allelic series) | 8.7 upbm affinity estimate (log intensity, higher = more binding, comparable within an allelic series) | 8.69 upbm affinity estimate (log intensity, higher = more binding, comparable within an allelic series) | 8.93 upbm affinity estimate (log intensity, higher = more binding, comparable within an allelic series) | 8.75 upbm affinity estimate (log intensity, higher = more binding, comparable within an allelic series) | 8.83 upbm affinity estimate (log intensity, higher = more binding, comparable within an allelic series) |
| CCCCGAGG | 8.95 upbm affinity estimate (log intensity, higher = more binding, comparable within an allelic series) | 8.89 upbm affinity estimate (log intensity, higher = more binding, comparable within an allelic series) | 8.99 upbm affinity estimate (log intensity, higher = more binding, comparable within an allelic series) | 8.94 upbm affinity estimate (log intensity, higher = more binding, comparable within an allelic series) | 9.01 upbm affinity estimate (log intensity, higher = more binding, comparable within an allelic series) | 9.07 upbm affinity estimate (log intensity, higher = more binding, comparable within an allelic series) | 8.96 upbm affinity estimate (log intensity, higher = more binding, comparable within an allelic series) | 9.07 upbm affinity estimate (log intensity, higher = more binding, comparable within an allelic series) | 9.12 upbm affinity estimate (log intensity, higher = more binding, comparable within an allelic series) | 8.94 upbm affinity estimate (log intensity, higher = more binding, comparable within an allelic series) | 9 upbm affinity estimate (log intensity, higher = more binding, comparable within an allelic series) | 8.97 upbm affinity estimate (log intensity, higher = more binding, comparable within an allelic series) | 8.96 upbm affinity estimate (log intensity, higher = more binding, comparable within an allelic series) |
| ATGACACC | 10.7 upbm affinity estimate (log intensity, higher = more binding, comparable within an allelic series) | 10.2 upbm affinity estimate (log intensity, higher = more binding, comparable within an allelic series) | 11.1 upbm affinity estimate (log intensity, higher = more binding, comparable within an allelic series) | 9.61 upbm affinity estimate (log intensity, higher = more binding, comparable within an allelic series) | 10.1 upbm affinity estimate (log intensity, higher = more binding, comparable within an allelic series) | 10.7 upbm affinity estimate (log intensity, higher = more binding, comparable within an allelic series) | 10.4 upbm affinity estimate (log intensity, higher = more binding, comparable within an allelic series) | 11.4 upbm affinity estimate (log intensity, higher = more binding, comparable within an allelic series) | 11.3 upbm affinity estimate (log intensity, higher = more binding, comparable within an allelic series) | 11.4 upbm affinity estimate (log intensity, higher = more binding, comparable within an allelic series) | 10.5 upbm affinity estimate (log intensity, higher = more binding, comparable within an allelic series) | 10.9 upbm affinity estimate (log intensity, higher = more binding, comparable within an allelic series) | 10.9 upbm affinity estimate (log intensity, higher = more binding, comparable within an allelic series) |
| CCATATCA | 11.1 upbm affinity estimate (log intensity, higher = more binding, comparable within an allelic series) | 10.1 upbm affinity estimate (log intensity, higher = more binding, comparable within an allelic series) | 11.1 upbm affinity estimate (log intensity, higher = more binding, comparable within an allelic series) | 9.48 upbm affinity estimate (log intensity, higher = more binding, comparable within an allelic series) | 10.4 upbm affinity estimate (log intensity, higher = more binding, comparable within an allelic series) | 10.8 upbm affinity estimate (log intensity, higher = more binding, comparable within an allelic series) | 10.2 upbm affinity estimate (log intensity, higher = more binding, comparable within an allelic series) | 11.1 upbm affinity estimate (log intensity, higher = more binding, comparable within an allelic series) | 11 upbm affinity estimate (log intensity, higher = more binding, comparable within an allelic series) | 11 upbm affinity estimate (log intensity, higher = more binding, comparable within an allelic series) | 10.8 upbm affinity estimate (log intensity, higher = more binding, comparable within an allelic series) | 10.9 upbm affinity estimate (log intensity, higher = more binding, comparable within an allelic series) | 10.8 upbm affinity estimate (log intensity, higher = more binding, comparable within an allelic series) |
| GCCTTCGC | 8.84 upbm affinity estimate (log intensity, higher = more binding, comparable within an allelic series) | 9.04 upbm affinity estimate (log intensity, higher = more binding, comparable within an allelic series) | 8.95 upbm affinity estimate (log intensity, higher = more binding, comparable within an allelic series) | 9.09 upbm affinity estimate (log intensity, higher = more binding, comparable within an allelic series) | 8.82 upbm affinity estimate (log intensity, higher = more binding, comparable within an allelic series) | 9.06 upbm affinity estimate (log intensity, higher = more binding, comparable within an allelic series) | 8.98 upbm affinity estimate (log intensity, higher = more binding, comparable within an allelic series) | 8.83 upbm affinity estimate (log intensity, higher = more binding, comparable within an allelic series) | 8.96 upbm affinity estimate (log intensity, higher = more binding, comparable within an allelic series) | 8.83 upbm affinity estimate (log intensity, higher = more binding, comparable within an allelic series) | 8.91 upbm affinity estimate (log intensity, higher = more binding, comparable within an allelic series) | 8.85 upbm affinity estimate (log intensity, higher = more binding, comparable within an allelic series) | 8.83 upbm affinity estimate (log intensity, higher = more binding, comparable within an allelic series) |
| ACGATACC | 11.2 upbm affinity estimate (log intensity, higher = more binding, comparable within an allelic series) | 10.3 upbm affinity estimate (log intensity, higher = more binding, comparable within an allelic series) | 11.1 upbm affinity estimate (log intensity, higher = more binding, comparable within an allelic series) | 9.65 upbm affinity estimate (log intensity, higher = more binding, comparable within an allelic series) | 10.6 upbm affinity estimate (log intensity, higher = more binding, comparable within an allelic series) | 11 upbm affinity estimate (log intensity, higher = more binding, comparable within an allelic series) | 10.4 upbm affinity estimate (log intensity, higher = more binding, comparable within an allelic series) | 11.3 upbm affinity estimate (log intensity, higher = more binding, comparable within an allelic series) | 11.4 upbm affinity estimate (log intensity, higher = more binding, comparable within an allelic series) | 11.1 upbm affinity estimate (log intensity, higher = more binding, comparable within an allelic series) | 10.9 upbm affinity estimate (log intensity, higher = more binding, comparable within an allelic series) | 11.1 upbm affinity estimate (log intensity, higher = more binding, comparable within an allelic series) | 11 upbm affinity estimate (log intensity, higher = more binding, comparable within an allelic series) |
| GGTATCAA | 11.6 upbm affinity estimate (log intensity, higher = more binding, comparable within an allelic series) | 10.6 upbm affinity estimate (log intensity, higher = more binding, comparable within an allelic series) | 11.7 upbm affinity estimate (log intensity, higher = more binding, comparable within an allelic series) | 9.74 upbm affinity estimate (log intensity, higher = more binding, comparable within an allelic series) | 11 upbm affinity estimate (log intensity, higher = more binding, comparable within an allelic series) | 11.4 upbm affinity estimate (log intensity, higher = more binding, comparable within an allelic series) | 10.6 upbm affinity estimate (log intensity, higher = more binding, comparable within an allelic series) | 11.6 upbm affinity estimate (log intensity, higher = more binding, comparable within an allelic series) | 11.5 upbm affinity estimate (log intensity, higher = more binding, comparable within an allelic series) | 11.6 upbm affinity estimate (log intensity, higher = more binding, comparable within an allelic series) | 11.4 upbm affinity estimate (log intensity, higher = more binding, comparable within an allelic series) | 11.4 upbm affinity estimate (log intensity, higher = more binding, comparable within an allelic series) | 11.4 upbm affinity estimate (log intensity, higher = more binding, comparable within an allelic series) |
